Compound activity as filed in PubChem.
This is a sample that favours compounds with a hit; in the whole collection about 6.6% have one here.
BoNT-F LC inh – BoNT/F light chain protease inhibitors, primary screen, biochemical, flow cytometry, MLPCN library; inhibition, % at 10 µM; Botulinum neurotoxin type F light chain protease (Clostridium botulinum); Multiplex microsphere protease cleavage assay; 360,000 compounds, 0.22% hits; in the data active means inhibition above about 35%, passing the limit was not always enough; inconclusive means no clear call, values can overlap the other calls; further: plate controls were buffer without enzyme for full effect and enzyme alone for no effect
Anthrax LF prot – Bacillus anthracis LF protease inhibitors, primary screen, biochemical, multiplex microsphere, MLPCN library; multiplex microsphere protease cleavage assay; inhibition, % at 10 µM; 360,000 compounds, 0.12% hits; further: plate controls were buffer without enzyme for full effect and enzyme alone for no effect
Bead autofluor – compound fluorescence in toxin protease inhibitor counterscreen; 360,000 compounds, 3.1% hits; AID 624483; fluorescence intensity (test concentration not listed); compound autofluorescence counterscreen, microsphere flow cytometry; hits give high values; in the data active means fluorescence intensity above about 16000; inconclusive means no clear call, values can overlap the other calls
BoNT A protease – BoNT/A light chain protease inhibitors, primary screen, biochemical, flow cytometry, MLPCN library. multiplex microsphere protease substrate cleavage. inhibition, % at 10 µM. 360,000 compounds, 0.17% hits; further: plate controls were buffer without enzyme for full effect and enzyme alone for no effect
GDH-TPI inh – GDH-TPI coupling enzyme inhibitors, primary screen, artefact control for M. tuberculosis FBA inhibitor project, biochemical, absorbance, full deck | GDH-TPI coupled enzyme counterscreen, NADH absorbance | 360,000 compounds, 1.2% hits | AID 588335, 2011 | inhibition, % at 4.8 µM; in the data active means inhibition above about 30%;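 further: 0% = DMSO wells and 100% = wells lacking the enzyme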
Mtb FBA inh – Mtb FBA enzyme inhibitors, primary screen, biochemical, fluorescence, strain H37Rv | inhibition, % at 1 µM | purified M. tuberculosis FBA, fluorescence read-out | AID 588726, 2011 | Fructose-bisphosphate aldolase (Mycobacterium tuberculosis (strain ATCC 25618 / H37Rv)), … | 360,000 compounds, 2.3% hits; in the data active means inhibition above about 27%;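 further: 0% = vehicle and 100% = reference inhibitor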
Target sequence (P9WQA3 whole entry, looked up): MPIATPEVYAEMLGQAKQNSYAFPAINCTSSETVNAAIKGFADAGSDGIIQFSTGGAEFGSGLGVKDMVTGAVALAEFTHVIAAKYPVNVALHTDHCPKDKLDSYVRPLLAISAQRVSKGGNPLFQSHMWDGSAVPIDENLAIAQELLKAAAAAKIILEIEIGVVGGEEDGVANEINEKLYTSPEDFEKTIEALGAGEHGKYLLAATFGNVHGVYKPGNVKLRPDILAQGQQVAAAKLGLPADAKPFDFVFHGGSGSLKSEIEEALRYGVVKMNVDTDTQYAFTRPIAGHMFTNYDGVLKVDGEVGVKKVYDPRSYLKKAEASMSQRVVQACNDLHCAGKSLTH
Starred values were filed as active, the others as inactive; ? = inconclusive; . = not tested or not shown; + = active, no number. Unless noted, no stated cut-off is given here; in the data, active means inhibition above about 30%; inconclusive means no clear call, values can overlap the other calls; inactive means below that.

SMILES	BoNT-F LC inh	Anthrax LF prot	Bead autofluor	BoNT A protease	GDH-TPI inh	Mtb FBA inh
O=C(O)c1cc([N+](=O)[O-])cc2c1C=Cc1ccccc1O2	-34	-9	3734	1	9	-1
O=C(CSc1nc2cc(Cl)ccc2o1)NC1CC1	.	.	.	.	-4	-1
CC(C)c1ccc(O)c(N)c1	-6	-3	4305	0	6	-1
COc1ccc(/C=C(\NC(=O)/C=C/c2ccco2)C(=O)NCCc2nc3ccccc3[nH]2)cc1	-1	1	2091	1	37*	0
COc1ccc(-c2nc(-c3ccccc3)[nH]c(=O)c2C#N)cc1	13	-3	3228	0	1	-2
COc1cc(/C=C2\S/C(=N/S(=O)(=O)c3ccccc3)NC2=O)c([N+](=O)[O-])cc1OC	-1	-11	9743	0	43*	-2
CCCCCN(C(=O)CCC(=O)OC(C)C(=O)c1ccccc1)c1c(N)n(CCCC)c(=O)[nH]c1=O (configuration not stated)	-6	-3	6334	-1	0	-1
Cc1nc2c(C(=O)O)cnn2c(C)c1Cc1ccccc1F	8	-13	19848*	?	5	10
O=C(Nc1cccc(C(F)(F)F)c1)c1ccco1	-4	-4	23988*	-3	0	1
O=C(NCCO)/C(=C\c1cccs1)NC(=O)c1cccs1	1	-6	9651	0	16	-4
COC(=O)c1ccccc1N=Cc1c(O)[nH]c(=O)[nH]c1=O	9	-14	3521	0	-1	4
CCC(=NCc1cccnc1)c1c(O)n(C2CCCCC2)c(=O)[nH]c1=O	0	-4	20661*	0	-13	0
Nc1ccc(-c2cn3cccnc3n2)cc1	-2	-7	4610	-1	38*	8
Cc1cccc(NC(=O)COc2ccc3oc4c(c3c2)CCCC4)n1	-1	-4	23564*	-2	-6	-5
CC1(C)CC(N2CCN(Cc3ccccc3)CC2)=CC(=[N+]2CCCCC2)C1	7	-4	3202	1	64*	0
COc1cc(/C=N/NC(=O)c2ccc(N(C)S(=O)(=O)c3ccccc3)cc2)cc(OC)c1OC	0	0	2676	0	19	2
C=CCn1cccc(C(=O)Nc2ccc(F)cc2)c1=O	-11	5	3705	-2	9	-6
Cn1c(=O)c2c(nc(Br)n2CCSc2nnnn2-c2ccccc2)n(C)c1=O	-2	0	20475*	-2	-5	0
Cc1ccc(OCC(O)Cn2c(=N)n(Cc3ccccc3)c3ccccc32)cc1 (configuration not stated)	-3	-3	22794*	-1	1	3
COc1ccc(C(=O)Nc2cccc(/C=C(\CCC(=O)O)c3nc4ccccc4s3)c2)cc1	6	-7	4348	2	32*	2
C=CCN1C(=O)[C@]2(c3ccccc31)C1CCCC=C1C(C#N)=C(N)C2(C#N)C#N (some centres not stated)	-2	-8	20366*	?	12	-2
N#CC1=C2SCN(Cc3ccco3)CN2C(=O)CC1c1ccc(Cl)cc1 (configuration not stated)	2	1	22500*	3	1	4
CC1=CC(C)(C)N(C(=O)c2ccccc2)c2ccc(C)cc21	-11	-4	3282	0	14	-1
COc1ccc(-n2c(SCC(=O)NC3CCCCC3)nc3ccsc3c2=O)cc1	0	0	21037*	?	0	-2
COc1cc(/C=N/NC(=O)c2nnn(-c3nonc3N)c2-c2cccs2)ccc1O	-1	3	4744	0	47*	4
SMILES	BoNT-F LC inh	Anthrax LF prot	Bead autofluor	BoNT A protease	GDH-TPI inh	Mtb FBA inh
COc1ccc(S(=O)(=O)NCc2ccc(C(=O)N3CCN(Cc4ccccc4)CC3)cc2)cc1	-4	-3	4561	0	9	2
Fc1ccc(CNC(=S)Nc2ccccc2Cl)cc1	1	0	2100	0	7	3
CC/S(=N\S(=O)(=O)c1ccc(C)cc1)c1ccccc1 (configuration not stated)	.	.	.	.	10	0
Cc1ccc2c(CNCc3ccco3)cc(=O)oc2c1	0	-3	23320*	0	3	-1
CCOc1ccc2[nH]c3c(NCCN(C)C)ncnc3c2c1	-14	-9	3731	0	-1	16
COc1ccc(NS(=O)(=O)c2cc(-c3nnnn3C)ccc2OC)cc1	10	-14	18825*	6	-6	-2
CN=c1oc2ccc(Cl)cc2cc1C(N)=O	-5	-8	8858	1	4	12
ClN=C1C=CC=CC1=NCl	-2	-3	4082	2	.	1
COc1ccc(CSc2nc(C)[nH]c2[N+](=O)[O-])cc1[N+](=O)[O-]	?	1	4262	4	42*	-10
Cc1ccc2nc(NC(=O)CNS(=O)(=O)c3ccc(Br)s3)sc2c1	5	0	21835*	6	9	4
COc1ccc(N(CC(=O)Nc2ccccc2C(=O)NCCc2ccccc2)S(C)(=O)=O)cc1OC	2	0	21907*	1	-1	0
COc1cc([C@H]2Oc3cc([C@H]4Oc5cc(O)cc(O)c5C(=O)[C@@H]4O)ccc3O[C@@H]2CO)ccc1O	2	-6	6149	0	34*	5
CC(=O)C1C(c2ccc(C)cc2)c2c(noc2C)CC1(C)O (configuration not stated)	-3	-2	4561	-1	3	6
CCn1cc(C(=O)O)c(=O)c2cc(F)c(N3CCN(C(=S)NC(=O)c4cccc(F)c4)CC3)cc21	0	3	5002	0	14	0
CN(C(=O)CSc1nc2c(c(=O)[nH]1)CCCC2)C1CCCCC1	4	-1	20234*	?	-4	0
CCc1nc2ccccc2n(CCOCCn2c(=O)c(CC)nc3ccccc32)c1=O	6	-1	21722*	4	11	-3
COc1cccc(C(=O)O)c1OS(=O)(=O)c1ccc(C)cc1	0	-8	3794	0	4	0
O=C(c1ccc(Cl)c(Cl)c1)N1CCC(=O)N(C(COCc2cccc(C(F)(F)F)c2)Cc2ccccc2)CC1 (configuration not stated)	-1	-1	2955	0	1	73*
CC1=C(C(=O)Nc2ccccc2)C(c2cc(CN3CCOCC3)cs2)C2=C(CCCC2=O)N1 (configuration not stated)	-1	1	3435	0	6	13
CC(Oc1cc2oc(=O)c3c(c2cc1Cl)CCC3)C(=O)NCc1ccncc1 (configuration not stated)	5	1	5640	2	5	1
NC(=O)c1ccc(NC(=O)COC(=O)c2cc3ccccc3cc2O)cc1	0	-5	2880	0	13	0
